Measurements as given in publication PMC7819943, “Rice protein-binding microarrays: a tool to detect cis-acting elements near promoter regions in rice”.
Over roughly 35,000 sequences, “fluorescence intensity (a.u.)” has its median near 10,000; the highest 2% begin near 52,000. The list comes from a sample in which the highest values are over-represented; it also holds similar and randomly drawn sequences.

molecular target: T1, OsWOX13 (Oryza sativa, UniProt Q5QMM3 1-267); test: protein-binding microarray (RPBM); PBS, 2% BSA, 51.3 ng/ul salmon testes DNA, 50 uM zinc acetate, 200 nM TF, 25 C, 1 h; high values mean tight binding; conditions: protein: recombinant; tags: N-terminal polyhistidine and DsRed monomer fusion (pET32a); label: CyDye5-dUTP incorporated in the synthesized complementary strand; 3' TTTTT single-stranded linker to array surface; dsDNA, one strand shown
T1 sequence: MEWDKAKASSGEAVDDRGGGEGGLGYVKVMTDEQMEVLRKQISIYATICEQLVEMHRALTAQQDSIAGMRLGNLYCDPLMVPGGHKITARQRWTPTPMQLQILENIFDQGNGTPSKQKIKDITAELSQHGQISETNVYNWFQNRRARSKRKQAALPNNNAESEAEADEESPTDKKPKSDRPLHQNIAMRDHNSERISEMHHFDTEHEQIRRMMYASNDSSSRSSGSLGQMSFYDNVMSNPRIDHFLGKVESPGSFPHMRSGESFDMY
Outline: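 A custom Agilent array was converted to double-stranded form by primer extension with Cy5-dUTP and blocked with 2% BSA. Protein at 200 nM in PBS with 2% BSA, salmon testes DNA and 50 µM zinc acetate was applied for 1 h at 25 °C, followed by washing. The proteins were polyhistidine–DsRed N-terminal fusions of transcription factors, expressed in E. coli BL21-CodonPlus and Ni–NTA-purified. The binding signal is per-feature fluorescence intensity (arbitrary units) from an Axon 4000B scanner.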

Sequence | binding signal
CTAAAATTTAATTAATCATACGACAGTGAATTTCTCATTTCGGAGTCACCTAGTGCAG | 20300 fluorescence intensity (a.u.)
ATGACTGATTTATGACAGCCGTGCATGTGTATTTGTGTACCGGAGTCACCTAGTGCAG | 55500 fluorescence intensity (a.u.)
TTCTGATCACAGATCAATTACTCTTGATCGCCCATTTATTCGGAGTCACCTAGTGCAG | 9590 fluorescence intensity (a.u.)
CAAATGATGGAGGTTTCAAATTATACTGTACTTCAGCCATCGGAGTCACCTAGTGCAG | 7400 fluorescence intensity (a.u.)
TGTTGATTATAATTAAACACAACAAACAGACTCGAAGCAACGGAGTCACCTAGTGCAG | 48200 fluorescence intensity (a.u.)
ATAATTGAGTAGATAATCCTTGCAATAATCCGCTCAATAACGGAGTCACCTAGTGCAG | 8180 fluorescence intensity (a.u.)
AACAGTTCTGCTGAACCTCTTTTGCCTGCCCAAATCAAAACGGAGTCACCTAGTGCAG | 7650 fluorescence intensity (a.u.)
TTTAGTATATAATAGATAGATAGATAGAAGATTTGTACTACGGAGTCACCTAGTGCAG | 4500 fluorescence intensity (a.u.)
TCGCTAATAAATCATATGATGTCATGGGCCCGAGACATCTCGGAGTCACCTAGTGCAG | 3380 fluorescence intensity (a.u.)
GATTCCCTTCTTTTCTTTGGTTGATTTCTTTCTGTATTTCCGGAGTCACCTAGTGCAG | 5880 fluorescence intensity (a.u.)
AAAATAAATAAATAAATTTGGTAACATTGATTAATTAGGACGGAGTCACCTAGTGCAG | 21200 fluorescence intensity (a.u.)
CCAAAATATATTAATTAGCTCAGGTATGTACCCGCCCAATCGGAGTCACCTAGTGCAG | 10700 fluorescence intensity (a.u.)
GCTAATTAAGTCCATTGCACATAGATCGATATGTGTACACCGGAGTCACCTAGTGCAG | 27700 fluorescence intensity (a.u.)
AATCAACTAACTAATCATGGGATTAACCAAAACTAATTCTCGGAGTCACCTAGTGCAG | 3800 fluorescence intensity (a.u.)
AGGGAAAGTTGTGATTGAGGGAGGATGTTAGATAATGTTACGGAGTCACCTAGTGCAG | 10100 fluorescence intensity (a.u.)
ATATTGATTGATTGGTTATTCGCAAGAAACATGACTGTTCCGGAGTCACCTAGTGCAG | 63800 fluorescence intensity (a.u.)
AAGAATTGATAGATGAAACGTGATTAGATACTAACTATACCGGAGTCACCTAGTGCAG | 41200 fluorescence intensity (a.u.)
AGATGATTGATTTTCAGGTGATGAACAGGGTTACTGTTTTCGGAGTCACCTAGTGCAG | 63000 fluorescence intensity (a.u.)
TGTCACAGGTAAATCACTGCAATTAGCGAGTCATGGCTCACGGAGTCACCTAGTGCAG | 8530 fluorescence intensity (a.u.)
AAGTCTAATTAATCCATCATTAGCAAATGTTTATTGTAGCCGGAGTCACCTAGTGCAG | 26700 fluorescence intensity (a.u.)
CCTTGCAATCATTCATCAGAGGAGGAGTTCTACAGTGATGCGGAGTCACCTAGTGCAG | 3760 fluorescence intensity (a.u.)
TTTCAAATCAAATCCAATCCTCCTCCTCCAGATCTCTCCACGGAGTCACCTAGTGCAG | 3410 fluorescence intensity (a.u.)
ACCGTGATTACGGTAATTGGAAATATAAAAGAGATGGGAGCGGAGTCACCTAGTGCAG | 56800 fluorescence intensity (a.u.)
ATGATTTACTATTAATCTAGTCTATTGCTGAGATATACATCGGAGTCACCTAGTGCAG | 11000 fluorescence intensity (a.u.)
GTGTGTGATGGGTTAATCGATGTGCTATGTTATTGGTTTCCGGAGTCACCTAGTGCAG | 5310 fluorescence intensity (a.u.)
ACTTGATTTCTCTGTTGGAAGATGGGTATATTTCGAGACCCGGAGTCACCTAGTGCAG | 17200 fluorescence intensity (a.u.)
AAAGTGACTGAATTTTAAGTCATCGGAAATTTACACGCTCCGGAGTCACCTAGTGCAG | 15400 fluorescence intensity (a.u.)

Sequence | binding signal
TCAGCTAATCAGCTAACTGGTCCTTTTCCTACTTCCCTTGCGGAGTCACCTAGTGCAG | 8010 fluorescence intensity (a.u.)
ATGATTGATTTGGGTAACATACCAAACACCAAACAGTTCACGGAGTCACCTAGTGCAG | 56600 fluorescence intensity (a.u.)
GAGGGAGTACTAATTATTTAATTTGATGATTATAATACTTCGGAGTCACCTAGTGCAG | 17900 fluorescence intensity (a.u.)
ACACTAATTAGGGAGATAATCTCTCTTGTGGTGTTTGTGTCGGAGTCACCTAGTGCAG | 52300 fluorescence intensity (a.u.)
AAAAGAATAATTTATTGTCTTGTTCAGTTAATCCCTCCCTCGGAGTCACCTAGTGCAG | 3330 fluorescence intensity (a.u.)
TCTGTTGATGAATGGATTGATTGATGGATGGATGGATGGTCGGAGTCACCTAGTGCAG | 64100 fluorescence intensity (a.u.)
AAGCTGAAATTTGTTAGAGTAATAGTTGACACCATTACCACGGAGTCACCTAGTGCAG | 3160 fluorescence intensity (a.u.)
CATCAATTAATTGACATGATACTATCTACCTTGCGTGTCGCGGAGTCACCTAGTGCAG | 65000 fluorescence intensity (a.u.)
GCAAATTAATTAACTAATTAATTAAACACCCAACTAATCTCGGAGTCACCTAGTGCAG | 63700 fluorescence intensity (a.u.)
ATTAGCGCATGATTAATTGATTATTAACTATTTTAAACTTCGGAGTCACCTAGTGCAG | 27400 fluorescence intensity (a.u.)
CTCATGATTTACGGCTGCTGGCCGCCGGGCTATTTAACCACGGAGTCACCTAGTGCAG | 10900 fluorescence intensity (a.u.)
GCTAATTTGGGCACCATATTGGGCCTGATTTTGGTAAACACGGAGTCACCTAGTGCAG | 6980 fluorescence intensity (a.u.)
CAAAAGTGTTCAATCAAATATGAAAATGAGTATAATGCAACGGAGTCACCTAGTGCAG | 6990 fluorescence intensity (a.u.)
GCAGTCCATTAACACGTGATTAATTAAGTATTAGTTAATTCGGAGTCACCTAGTGCAG | 21800 fluorescence intensity (a.u.)
GCGCTGATACTTGTAATCAATCAACTCATCAGCATGGTCTCGGAGTCACCTAGTGCAG | 26100 fluorescence intensity (a.u.)
ATTGAGTCAATCCACACTTTATTAGCACATTGGCCCACACCGGAGTCACCTAGTGCAG | 3510 fluorescence intensity (a.u.)
TTAATTGATCAATAATCACTGTTCCTTCTCAAGTAGTCAACGGAGTCACCTAGTGCAG | 64600 fluorescence intensity (a.u.)
TCTAAACTGATAATTGCAAATTGTAATTGATAGCATTGAGCGGAGTCACCTAGTGCAG | 63700 fluorescence intensity (a.u.)
CATTGAATGTTTGGACACTAATTATAAATATTAAACGTAGCGGAGTCACCTAGTGCAG | 9090 fluorescence intensity (a.u.)
GTTAACTAATTAGGGCGTATGAACAAGTCATCGTGGCAGTCGGAGTCACCTAGTGCAG | 23000 fluorescence intensity (a.u.)
AATGATTGAAGGATATCCATTTGAATGATGGTATGCTTTACGGAGTCACCTAGTGCAG | 43000 fluorescence intensity (a.u.)
GGCTTCCTTAATTGTACATGTCTCTCTTCATTCTGCTGCACGGAGTCACCTAGTGCAG | 5930 fluorescence intensity (a.u.)
CCTTCGATTATTGGCACGGATTGTTTATCCAGGTAAGACTCGGAGTCACCTAGTGCAG | 13300 fluorescence intensity (a.u.)
TGGACAACAATTCTTGATTGAATTTAATTAACGGATAACGCGGAGTCACCTAGTGCAG | 28000 fluorescence intensity (a.u.)
ATAGTTAACAAAATTTGACAGCAAACTAAATGTAACCATTCGGAGTCACCTAGTGCAG | 27800 fluorescence intensity (a.u.)
CCAATCACATTCACTTTTACAGTTTAGCCCCACCCTCTCCCGGAGTCACCTAGTGCAG | 4980 fluorescence intensity (a.u.)
ATCATGGCAAATGATTGAAACTTTGAAGTAACGTTGGTGCCGGAGTCACCTAGTGCAG | 38800 fluorescence intensity (a.u.)
